# Test results as given in ChEMBL document CHEMBL3988442, “University of Dundee, Small-Polar-MMV Screening Library” (2021).
# Several values for one entry are separate records, joined by “and”; a condition that tells them apart may be missing. Equal values may be shown once. For part of these data: Results with a measured potency or affinity are listed apart.
# Legend:
# Design in all cases: scale not given: direction of the effect not stated beside the values
# [1] = molecular target: Protein translocase subunit SecA (Escherichia coli (strain K12)) (UniProt P10408); assay: Assay to Identify E. coli SecA ATPase Inhibitors; assay type: functional; conditions: 30 µM
# Protein translocase subunit SecA (Escherichia coli (strain K12)), sequence (P10408 whole entry): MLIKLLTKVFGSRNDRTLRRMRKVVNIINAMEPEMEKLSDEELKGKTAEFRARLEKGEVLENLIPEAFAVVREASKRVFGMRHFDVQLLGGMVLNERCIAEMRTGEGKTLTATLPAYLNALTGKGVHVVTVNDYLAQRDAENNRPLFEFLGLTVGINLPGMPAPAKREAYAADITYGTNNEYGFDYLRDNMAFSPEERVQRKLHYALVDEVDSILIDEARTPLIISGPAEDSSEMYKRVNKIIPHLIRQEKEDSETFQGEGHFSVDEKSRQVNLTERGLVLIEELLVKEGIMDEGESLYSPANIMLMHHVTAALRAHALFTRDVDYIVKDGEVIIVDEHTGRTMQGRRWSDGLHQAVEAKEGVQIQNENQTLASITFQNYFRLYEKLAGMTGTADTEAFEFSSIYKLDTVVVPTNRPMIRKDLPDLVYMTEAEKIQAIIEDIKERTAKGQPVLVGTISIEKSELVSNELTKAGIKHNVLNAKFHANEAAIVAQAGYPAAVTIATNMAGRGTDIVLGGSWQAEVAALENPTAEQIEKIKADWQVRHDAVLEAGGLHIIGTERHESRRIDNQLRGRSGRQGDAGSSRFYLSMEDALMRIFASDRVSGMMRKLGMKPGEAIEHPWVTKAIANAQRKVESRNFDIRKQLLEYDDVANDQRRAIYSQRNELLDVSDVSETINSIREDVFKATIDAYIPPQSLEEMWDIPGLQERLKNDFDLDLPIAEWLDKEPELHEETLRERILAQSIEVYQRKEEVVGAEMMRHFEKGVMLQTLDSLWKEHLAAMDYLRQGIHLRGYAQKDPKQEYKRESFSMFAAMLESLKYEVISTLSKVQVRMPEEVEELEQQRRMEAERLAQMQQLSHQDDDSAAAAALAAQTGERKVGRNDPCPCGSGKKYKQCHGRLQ
# [2] = molecular target: T1, Ubiquitin-activating enzyme e1, putative (Leishmania donovani (strain BPK282A1)) (UniProt E9BSI1); assay: Leishmania donovani Ubiquitin Activating Enzyme (LdE1); assay type: functional; conditions: 30 µM
# T1 sequence (whole entry): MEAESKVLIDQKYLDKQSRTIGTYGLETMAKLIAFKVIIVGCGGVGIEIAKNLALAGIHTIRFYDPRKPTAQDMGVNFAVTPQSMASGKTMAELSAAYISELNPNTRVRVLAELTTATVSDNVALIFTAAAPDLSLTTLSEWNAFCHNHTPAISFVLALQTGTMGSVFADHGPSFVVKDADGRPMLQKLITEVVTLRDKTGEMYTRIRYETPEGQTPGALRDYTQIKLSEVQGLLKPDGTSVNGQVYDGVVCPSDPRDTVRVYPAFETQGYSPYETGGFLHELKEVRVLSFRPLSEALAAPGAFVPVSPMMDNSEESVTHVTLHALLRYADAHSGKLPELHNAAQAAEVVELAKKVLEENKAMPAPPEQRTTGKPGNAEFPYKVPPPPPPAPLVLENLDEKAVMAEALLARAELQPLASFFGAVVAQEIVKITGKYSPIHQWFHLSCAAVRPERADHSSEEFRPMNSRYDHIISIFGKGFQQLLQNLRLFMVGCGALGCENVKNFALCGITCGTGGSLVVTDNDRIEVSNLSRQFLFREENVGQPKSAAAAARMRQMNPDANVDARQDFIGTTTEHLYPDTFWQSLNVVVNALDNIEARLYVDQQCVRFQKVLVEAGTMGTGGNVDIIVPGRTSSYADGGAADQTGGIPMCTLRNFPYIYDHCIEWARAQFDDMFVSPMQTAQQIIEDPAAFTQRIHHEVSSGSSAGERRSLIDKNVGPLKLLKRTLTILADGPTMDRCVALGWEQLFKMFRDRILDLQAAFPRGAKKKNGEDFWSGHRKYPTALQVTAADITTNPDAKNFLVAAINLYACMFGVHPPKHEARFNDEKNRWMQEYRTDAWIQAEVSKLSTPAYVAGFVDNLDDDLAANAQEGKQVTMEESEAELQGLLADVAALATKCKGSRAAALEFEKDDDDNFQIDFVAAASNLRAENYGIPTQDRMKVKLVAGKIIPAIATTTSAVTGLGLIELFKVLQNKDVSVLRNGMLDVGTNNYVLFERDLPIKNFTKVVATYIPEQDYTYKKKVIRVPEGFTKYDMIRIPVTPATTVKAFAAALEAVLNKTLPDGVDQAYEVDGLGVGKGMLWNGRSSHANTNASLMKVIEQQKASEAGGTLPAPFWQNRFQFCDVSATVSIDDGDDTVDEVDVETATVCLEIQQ
# [3] = molecular target: AMP-activated protein kinase, AMPK (Homo sapiens) (UniProt P54646+O43741+P54619+Q9UGJ0+Q9Y478+Q13131+Q9UGI9); assay: AMP-dependent Kinase enzyme assay. An in vitro enzyme assay that detects ADP turnover that is directly proportional to AMPK activity. This uses naive AMPK that is activated during the assay with MK-8722; assay type: functional; conditions: 30 µM
# [4] = molecular target: Sialic acid-binding Ig-like lectin 9 (Homo sapiens) (UniProt Q9Y336); assay: Hs-Siglec9 ALPHAscreen SOP 20170721; conditions: 10 µM
# Sialic acid-binding Ig-like lectin 9 (Homo sapiens), sequence (Q9Y336 whole entry): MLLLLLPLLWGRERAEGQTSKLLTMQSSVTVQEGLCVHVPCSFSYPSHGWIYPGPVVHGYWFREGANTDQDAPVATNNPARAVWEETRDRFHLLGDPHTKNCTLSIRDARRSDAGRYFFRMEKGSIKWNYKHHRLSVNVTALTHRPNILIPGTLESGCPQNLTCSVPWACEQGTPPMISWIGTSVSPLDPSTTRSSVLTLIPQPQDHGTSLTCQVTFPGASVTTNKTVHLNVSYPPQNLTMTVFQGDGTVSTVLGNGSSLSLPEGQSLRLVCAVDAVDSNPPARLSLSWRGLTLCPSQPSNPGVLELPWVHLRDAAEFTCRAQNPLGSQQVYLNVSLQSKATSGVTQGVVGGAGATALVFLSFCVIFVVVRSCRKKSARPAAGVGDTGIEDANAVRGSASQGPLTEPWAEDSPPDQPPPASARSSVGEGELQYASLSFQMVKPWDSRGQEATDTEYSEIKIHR
# Trypanosoma cruzi = assay: Trypanosoma cruzi phosphomannomutase and mannose-1-phosphate guanylyltransferase assay; assay type: functional; conditions: 10 µM
# [5] = molecular target: T2, Arginase-2, mitochondrial (Homo sapiens) (UniProt P78540); assay: in vitro enzyme assay to detect the production of urea directly proportional to the activity of Arginase II; assay type: functional; further: in the data most compounds retested in dose-response had high values
# T2 sequence (whole entry): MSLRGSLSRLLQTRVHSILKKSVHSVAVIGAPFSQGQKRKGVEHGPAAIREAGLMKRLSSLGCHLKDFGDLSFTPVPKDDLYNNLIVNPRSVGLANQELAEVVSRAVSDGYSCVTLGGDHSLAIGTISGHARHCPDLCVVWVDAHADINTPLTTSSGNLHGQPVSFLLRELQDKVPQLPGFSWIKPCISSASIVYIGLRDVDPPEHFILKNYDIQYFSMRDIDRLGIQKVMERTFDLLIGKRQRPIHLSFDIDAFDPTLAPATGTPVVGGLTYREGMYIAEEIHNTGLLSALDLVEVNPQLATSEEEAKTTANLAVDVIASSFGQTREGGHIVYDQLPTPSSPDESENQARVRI
# [6] = molecular target: T3, Proteasome subunit beta (Trypanosoma cruzi) (UniProt O96673); assay: Trypanosoma cruzi proteasome chymotrypsin-like activity (TcProtChymo) assay.; further: in the data most compounds retested in dose-response had high values; assay type: functional; conditions: 9.37 µM
# T3 sequence (whole entry): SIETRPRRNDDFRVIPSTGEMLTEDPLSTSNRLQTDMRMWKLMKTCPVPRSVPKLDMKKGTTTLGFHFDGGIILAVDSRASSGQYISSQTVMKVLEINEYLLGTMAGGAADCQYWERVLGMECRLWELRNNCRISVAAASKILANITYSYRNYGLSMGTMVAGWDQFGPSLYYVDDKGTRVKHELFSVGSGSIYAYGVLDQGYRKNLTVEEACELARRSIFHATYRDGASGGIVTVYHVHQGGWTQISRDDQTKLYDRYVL
# Homo sapiens = species: Homo sapiens; assay: To identify inhibition of the IFN signalling (Jak-Stat) pathway via expression of an eGFP reporter gene under the control of an IFN-stimulated response element (ISRE) containing MxA promoter.; assay type: functional; conditions: 30 µM
# [7] = molecular target: T4, Tyrosyl-tRNA synthetase, putative (Trypanosoma cruzi (strain CL Brener)) (UniProt Q4DSP6); assay: Trypanosoma cruzi tyrosyl tRNA synthetase (TcYRS) _High Tyrosine SOP; assay type: functional; conditions: 30 µM; further: in the data most compounds retested in dose-response had high values
# T4 sequence (whole entry): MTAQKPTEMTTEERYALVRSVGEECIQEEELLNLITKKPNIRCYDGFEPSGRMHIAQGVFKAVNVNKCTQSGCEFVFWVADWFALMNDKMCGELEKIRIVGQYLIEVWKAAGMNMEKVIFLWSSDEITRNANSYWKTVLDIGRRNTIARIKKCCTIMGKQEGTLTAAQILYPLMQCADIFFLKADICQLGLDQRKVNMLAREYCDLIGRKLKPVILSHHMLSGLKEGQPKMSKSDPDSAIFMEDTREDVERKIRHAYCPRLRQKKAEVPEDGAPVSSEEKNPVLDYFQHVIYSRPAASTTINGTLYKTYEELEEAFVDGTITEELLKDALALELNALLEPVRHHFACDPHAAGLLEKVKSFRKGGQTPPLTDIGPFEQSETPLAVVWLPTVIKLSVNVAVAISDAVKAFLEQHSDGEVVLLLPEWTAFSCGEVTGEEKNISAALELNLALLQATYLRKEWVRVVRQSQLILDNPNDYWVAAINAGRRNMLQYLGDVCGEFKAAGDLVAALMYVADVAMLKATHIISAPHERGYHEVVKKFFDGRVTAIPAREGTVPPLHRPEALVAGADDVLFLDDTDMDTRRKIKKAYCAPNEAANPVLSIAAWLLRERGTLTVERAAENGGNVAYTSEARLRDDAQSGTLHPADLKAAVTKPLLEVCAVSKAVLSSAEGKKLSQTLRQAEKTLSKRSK
# [8] = molecular target: T4, Tyrosyl-tRNA synthetase, putative (Trypanosoma cruzi (strain CL Brener)); assay: Trypanosoma cruzi tyrosyl tRNA synthetase (TcYRS) SOP; assay type: functional; conditions: 30 µM
# [9] = molecular target: Chromo domain-containing protein 1 (Saccharomyces cerevisiae (strain ATCC 204508 / S288c) (Baker's yeast)) (UniProt P32657); assay: ScCHD-1 Enzyme Inhibition Assay; assay type: functional; conditions: 30 µM; further: in the data most compounds retested in dose-response had high values
# Chromo domain-containing protein 1 (Saccharomyces cerevisiae (strain ATCC 204508 / S288c) (Baker's yeast)), sequence (P32657 whole entry, the tested form may be a part): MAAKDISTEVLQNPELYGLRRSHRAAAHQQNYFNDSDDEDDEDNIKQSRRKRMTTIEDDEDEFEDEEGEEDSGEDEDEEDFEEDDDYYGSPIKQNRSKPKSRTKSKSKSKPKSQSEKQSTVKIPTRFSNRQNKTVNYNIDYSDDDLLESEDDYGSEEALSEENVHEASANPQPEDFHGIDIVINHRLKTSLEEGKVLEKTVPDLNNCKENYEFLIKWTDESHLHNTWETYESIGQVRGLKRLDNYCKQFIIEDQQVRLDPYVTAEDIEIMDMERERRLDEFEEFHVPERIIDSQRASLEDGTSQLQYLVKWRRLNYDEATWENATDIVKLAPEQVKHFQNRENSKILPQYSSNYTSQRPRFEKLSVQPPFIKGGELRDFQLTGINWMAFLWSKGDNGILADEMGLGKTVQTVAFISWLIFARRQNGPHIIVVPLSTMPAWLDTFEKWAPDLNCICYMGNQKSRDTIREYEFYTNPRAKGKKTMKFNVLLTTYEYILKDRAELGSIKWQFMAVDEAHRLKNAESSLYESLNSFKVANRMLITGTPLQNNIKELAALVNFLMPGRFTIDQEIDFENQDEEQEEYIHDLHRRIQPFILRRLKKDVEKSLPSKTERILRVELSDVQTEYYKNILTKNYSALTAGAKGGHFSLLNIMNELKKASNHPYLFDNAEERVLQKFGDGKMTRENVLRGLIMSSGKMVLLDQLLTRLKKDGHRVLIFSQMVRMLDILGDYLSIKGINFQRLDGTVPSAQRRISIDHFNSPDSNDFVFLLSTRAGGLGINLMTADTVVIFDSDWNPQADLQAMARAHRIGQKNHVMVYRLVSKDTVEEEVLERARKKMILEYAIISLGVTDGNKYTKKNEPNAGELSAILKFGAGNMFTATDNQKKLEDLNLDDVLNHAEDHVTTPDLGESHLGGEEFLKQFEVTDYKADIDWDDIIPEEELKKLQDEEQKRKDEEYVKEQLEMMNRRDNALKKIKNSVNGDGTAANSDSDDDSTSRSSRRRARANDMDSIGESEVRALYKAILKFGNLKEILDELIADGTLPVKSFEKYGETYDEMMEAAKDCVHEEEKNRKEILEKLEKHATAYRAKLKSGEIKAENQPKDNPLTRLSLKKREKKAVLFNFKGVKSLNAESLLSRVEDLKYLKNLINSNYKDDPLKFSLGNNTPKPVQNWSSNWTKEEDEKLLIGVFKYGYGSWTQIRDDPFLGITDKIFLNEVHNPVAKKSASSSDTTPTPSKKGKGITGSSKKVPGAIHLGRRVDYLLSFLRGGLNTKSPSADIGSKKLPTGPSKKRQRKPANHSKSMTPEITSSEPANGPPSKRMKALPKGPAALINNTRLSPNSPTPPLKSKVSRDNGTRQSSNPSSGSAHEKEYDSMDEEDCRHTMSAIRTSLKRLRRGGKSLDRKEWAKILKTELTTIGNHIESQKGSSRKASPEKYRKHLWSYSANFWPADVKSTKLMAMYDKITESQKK
# N/A = assay: Trypanosoma cruzi proteasome luciferase counter-screen; assay type: functional; conditions: 9.37 µM
SMILES,Percent Effect [1] [%],Percent Effect [2] [%],Percent Effect [3] [%],Percent Effect [4] [%],Percent Effect (Trypanosoma cruzi) [%],Percent Effect ([5]; 30 µM) [%],Percent Effect ([5]; 33.3 µM) [%],Percent Effect [6],Percent Effect (Homo sapiens) [%],Percent Effect [7] [%],Percent Effect [8] [%],Percent Effect [9] [%],Percent Effect (N/A)
COc1ccc(-c2nc(CN3CC(n4nc(C)cc4C)C3)no2)cc1,-4.78,-5.2,0.251,-0.396,-6.79,2.7,17.9,14.5%,15.2,2.15,1.24,1.8,–
CCC(C(=O)NCc1ccncc1)N(c1cccc(C)c1)S(C)(=O)=O (stereo not given),-2.54,2.67,0.78,9.85,5.16,10.3,9.38,7.32%,18.8,2.73,13.6,-7.66,–
Cn1cc(CN(Cc2ccccc2)CC(O)c2cccs2)cn1 (stereo not given),-2.22,2.7,-1.93,9.64,7.14,7.03,-1.74,7.81%,1.28,-1.07,-13.6,-8.54,–
Cc1cc(C2CCCN(C(=O)c3c(C)noc3C)C2)n[nH]1 (stereo not given),-3.57,2.63,9.83,9.23,0.292,–,-20.1,16.6% and 37.9% and 18.8%,-5.01,7.45,7.79,-1.42,18% and 16.2%
Cc1ccc([C@@H]2CN(S(=O)(=O)C(C)C)C[C@H]2N(C)C)cc1,-6.03,13.5,-2.84,23.9,7.33,-14.6,4.22,-0.258%,-1,3.23,18.5,-8.94,–
COc1cc(/C=C/c2ncc(C(=O)O)s2)cc(Cl)c1O,3.12,13.9,50.5,-3.01,0.923,–,4.95,99.9% and 99% and 99.8%,-2.51,4.17,15.2,-33.3,92.6% and 91.5%
Cc1cc(CNC(=O)N2CCN(c3ccccc3)CC2)no1,-3.75,5.41,2.37,0.348,0,3.78,4.17,10.6%,-2.92,9.9,3.66,-1.36,–
Cc1ccc(CNC(=O)N(Cc2ccccc2F)C2CC2)cn1,-6.51,2.67,0.556,21.6,-1.27,13.5,-2.6,7.85%,15.6,6.01,8.64,-2.37,–
Cc1cccc(NC(=O)c2sccc2C)n1,-3.25,23.7,-0.39,-12.7,3.99,–,-16.6,91.2% and 92.2% and 77.2%,16.1,1.06,13,-7.3,69.5% and 70.4%
COc1ccc(CN2C[C@@H](N(C)Cc3ccco3)[C@H]3OCCC[C@H]32)cc1,-4.13,5.33,8.07,3.01,-5.71,-8.11,0.699,11%,9.72,3.19,8.97,-3.71,–
